{
  "source": "ChEMBL document CHEMBL3988442",
  "about": "“University of Dundee, Small-Polar-MMV Screening Library” (2021)",
  "note": "Hit rate of the full screen: of about 48,000 compounds, about 13,000 (27%) showed an effect of 50% or more. The list shows a part of the results.",
  "data": [
    {"system": "Wolbachia pipientis", "assay": "Anti-Wolbachia Cell-Based Screen", "format": "functional", "parameters": "scale not given: in the data most compounds retested in dose-response had high values", "conditions": "5 µM", "units": {"Percent Effect": "%"}, "values": [
      {"smiles": "O=C1CC(c2cccc(O)c2)c2sc(C(=O)O)c(-c3ccccc3)c2N1", "note": "(centres undefined)", "Percent Effect": 10.05},
      {"smiles": "Cc1nc(CN2CCC3(CCCN(Cc4ccncc4)C3)C2=O)cs1.O=C(O)C(F)(F)F.O=C(O)C(F)(F)F.O=C(O)C(F)(F)F", "note": "(centres undefined)", "Percent Effect": 97.27},
      {"smiles": "Cc1cccc(CN2CCN(C(=O)[C@@H]3CSCN3C)CC2)c1", "Percent Effect": 0.2793},
      {"smiles": "Cn1cc(-c2noc(C3(C)CCOCC3)n2)cn1", "Percent Effect": -4.622},
      {"smiles": "Cc1ccc(=O)n(CC2(O)CCN(Cc3ccsc3)CC2)n1", "Percent Effect": -12.71},
      {"smiles": "CCn1c(C)nnc1SCCNC(=O)c1cccc2ccnn12", "Percent Effect": -3.845},
      {"smiles": "CCn1cnnc1CCNCc1c[nH]nc1-c1ccc(F)cc1", "Percent Effect": -1.595},
      {"smiles": "COCCCN(CCOC)Cc1nc2c(cnn2C)c(=O)[nH]1", "Percent Effect": 93.22},
      {"smiles": "CC(=O)N[C@@H]1CN(CC(=O)NCc2ccccc2C)C[C@H]1C(C)C", "Percent Effect": -3.086},
      {"smiles": "CC(C)(C)n1ncc2c1NC(=O)CC2c1ccsc1", "note": "(centres undefined)", "Percent Effect": 12.08},
      {"smiles": "CNC(=O)c1cn2cc(-c3ccc(F)cc3)n(CC=C(C)C)c(=O)c2n1", "Percent Effect": 0.6659},
      {"smiles": "CC(=O)Nc1ccc(C(=O)N(C)C(C)Cc2cc(C)ccn2)cn1", "note": "(centres undefined)", "Percent Effect": -9.308},
      {"smiles": "COc1ccc(CNC2CCc3ncnn3C2)cc1OCC1CC1", "note": "(centres undefined)", "Percent Effect": 83.43},
      {"smiles": "O=C(NCCC(=O)N1CCCc2ccccc21)c1c(O)cc(F)cc1F", "Percent Effect": 3.729},
      {"smiles": "CCOc1ccccc1CNC(=O)N(CC)C(C)c1cccnc1", "note": "(centres undefined)", "Percent Effect": 2.92},
      {"smiles": "CC(=O)N1CCCC1c1ccc(CN2CCOCC2)cn1", "note": "(centres undefined)", "Percent Effect": 123.1},
      {"smiles": "Cc1ncc2c(n1)CN(Cc1cn3ccsc3n1)CC2", "Percent Effect": -12.96},
      {"smiles": "O=C(O)C(F)(F)F.O=C(c1cnccn1)N1CCOC2(CCN(Cc3ccsc3)CC2)C1", "Percent Effect": -59.08},
      {"smiles": "Cc1ccc(N2CCCN(C(=O)CC3C=CCC3)CC2)nn1", "note": "(centres undefined)", "Percent Effect": 107},
      {"smiles": "CC(Nc1ccc(Oc2cccc(C#N)c2)cc1)C(=O)NC1CC1", "note": "(centres undefined)", "Percent Effect": 1.244},
      {"smiles": "O=C([C@@H]1Cc2[nH]cnc2CN1CC1CC1)N1CCCC1", "Percent Effect": 2.393},
      {"smiles": "CCNc1ncc(C(=O)NC(CCN(C)C)c2ccccc2)cn1", "note": "(centres undefined)", "Percent Effect": 13.66},
      {"smiles": "O=C(NCC(O)c1ccc(F)c(F)c1)c1cccnc1O", "note": "(centres undefined)", "Percent Effect": -2.059},
      {"smiles": "O=c1ccncn1Cc1csc(C2CC2)n1", "Percent Effect": -22.65},
      {"smiles": "Cc1ccc(-c2cccc(N3CCC(NC4CCOCC4)CC3)c2)cc1", "Percent Effect": 106.4},
      {"smiles": "Fc1ccc(N2CCCN(Cc3ccc(-c4cc[nH]n4)o3)CC2)cc1", "Percent Effect": 76.67},
      {"smiles": "Cc1ccc(CN(CCCn2ccnc2)Cc2c[nH]cn2)s1.O=C(O)CC(O)(CC(=O)O)C(=O)O", "Percent Effect": -8.779},
      {"smiles": "COCC1CN(C(=O)C2=CCCC2)Cc2cnn(CC3CC3)c21", "note": "(centres undefined)", "Percent Effect": -0.9151},
      {"smiles": "NC(=O)c1cn[nH]c1C1CCCN1C(=O)COc1ccccc1", "note": "(centres undefined)", "Percent Effect": 125.9},
      {"smiles": "Cc1cccc(OCCNC(=O)C(C)S(=O)(=O)C2CCCC2)c1", "note": "(centres undefined)", "Percent Effect": -6.282},
      {"smiles": "Cc1nn(CC(=O)N2CCCN(c3cccnn3)CC2)c(C)c1Cl", "Percent Effect": 1.564},
      {"smiles": "CC(=O)Nn1c(C)cc(CN2CCCN(Cc3ccncc3)CC2)c1C", "Percent Effect": 19.43},
      {"smiles": "Cc1ccc(CN2CC[C@@H]3[C@@H](CO[C@H]3CN(C)C)C2)o1.O=C(O)C(F)(F)F.O=C(O)C(F)(F)F", "Percent Effect": -16.8},
      {"smiles": "CC(NC(=O)CSCC#N)c1ccccc1", "note": "(centres undefined)", "Percent Effect": 5.295},
      {"smiles": "O=C(Nc1ccc(F)cc1)C1CCN(Cc2noc(C3CC3)n2)CC1", "Percent Effect": -24.67},
      {"smiles": "CN(Cc1cc2n(n1)CCNC2)Cc1cc(-c2ccccn2)no1", "Percent Effect": -13.42},
      {"smiles": "NC(=O)NC1CCN(Cc2ccc(Br)c(F)c2)CC1", "Percent Effect": -13.64},
      {"smiles": "O=C(c1ccccn1)N1CCC2(COc3ncccc3S(=O)(=O)N2)C1", "note": "(centres undefined)", "Percent Effect": 107.8},
      {"smiles": "Cc1cc(C(C)(O)CNC(=O)OC(C)(C)C)c(C)o1", "note": "(centres undefined)", "Percent Effect": 0.294},
      {"smiles": "Cc1ncccc1NC(=O)c1nc2c(n1C)CCN(C(=O)C1CC1)C2", "Percent Effect": 102},
      {"smiles": "COc1ccc(CN2CCc3ncnc(OC(C)C)c3CC2)cc1.O=C(O)C(F)(F)F", "Percent Effect": -22.8},
      {"smiles": "O=C(O)C(F)(F)F.O=C(c1ccco1)N1C[C@@H]2OCCN(c3ncccn3)[C@@H]2C1", "Percent Effect": 113.8},
      {"smiles": "Cc1cc(N(C)C)nc(C2(C)CCCN2CC(N)=O)n1", "note": "(centres undefined)", "Percent Effect": 87.15},
      {"smiles": "CC(O)CN1CCC(CN(C)Cc2ccc(C#N)cc2F)CC1", "note": "(centres undefined)", "Percent Effect": -14.31},
      {"smiles": "CN(Cc1cc(Br)cn1C)C(=O)Cc1cccc(O)c1", "Percent Effect": -22.7},
      {"smiles": "CC(C)c1cc(C(=O)N2CCC3(CC2)c2ccccc2[C@@H](N)[C@@H]3O)cs1", "Percent Effect": 119.3},
      {"smiles": "O=C(NC1CCCN(c2ccccc2Cl)C1)c1c[nH]nn1", "note": "(centres undefined)", "Percent Effect": 87},
      {"smiles": "Cc1cc(OCC(=O)N2CCCC(c3noc(C)n3)C2)no1", "note": "(centres undefined)", "Percent Effect": 0.3444},
      {"smiles": "Cc1ccc(C2CCCN(S(C)(=O)=O)C2)nc1", "note": "(centres undefined)", "Percent Effect": 144.7},
      {"smiles": "O=C(NCc1ccc2[nH]c(=O)[nH]c2c1)c1ccc(CN2CCCC2)o1", "Percent Effect": -9.598},
      {"smiles": "Cc1nn(CC(=O)N2CCN(c3ncccn3)CC2)c(C)c1Cl", "Percent Effect": 17.26},
      {"smiles": "Cc1noc(-c2ccnc(N3CCC(N4CCCC4)CC3)c2)n1", "Percent Effect": -2.845},
      {"smiles": "COC(=O)c1ccc(F)c(S(=O)(=O)Nc2ccc(C(N)=O)cc2)c1", "Percent Effect": 8.532},
      {"smiles": "COc1cc(CO)c(OC)c2c1OCO2", "Percent Effect": 0.3319},
      {"smiles": "Cc1noc2ncc(C(=O)N3CCCC(n4cccn4)C3)cc12", "note": "(centres undefined)", "Percent Effect": -8.644},
      {"smiles": "CC(C)N(C)C(=O)C1CCC(=O)N(CCc2cccc(F)c2)C1", "note": "(centres undefined)", "Percent Effect": -15.9},
      {"smiles": "CN(C)CCOCC1CN(Cc2ccc(F)cc2)Cc2nnn(C)c21.O=C(O)C(F)(F)F.O=C(O)C(F)(F)F", "note": "(centres undefined)", "Percent Effect": 94.54},
      {"smiles": "Cc1nc(C)n(CC2CCCN2CCOc2ccc(C#N)cc2)n1", "note": "(centres undefined)", "Percent Effect": -3.46},
      {"smiles": "O=C(c1ccc2nccn2c1)N1CCCC1c1noc(C2CC2)n1", "note": "(centres undefined)", "Percent Effect": 1.976},
      {"smiles": "C=Cc1ccc(C(=O)N2CCCC(Nc3ccccc3)C2)cc1", "note": "(centres undefined)", "Percent Effect": -22.58},
      {"smiles": "CCCOC1CCCN(c2ccnc(C(=O)NCc3ccco3)c2)C1", "note": "(centres undefined)", "Percent Effect": 6.201},
      {"smiles": "COc1c(C)cnc(CN2CCC(N(C)C(=O)C(C)OC)CC2)c1C", "note": "(centres undefined)", "Percent Effect": 99.72},
      {"smiles": "O=C(NCCc1ccccn1)NC1CCN(c2ccccc2)C1=O", "note": "(centres undefined)", "Percent Effect": 10.23},
      {"smiles": "O=C(CCc1ccncc1)N1CCc2c(ncnc2N2CCOCC2)C1", "Percent Effect": -13.92}
    ]}
  ]
}
